# Data reported in PubChem BioAssay.
# Active and inactive are the calls of the source. Unless noted, how the calls were made is not given here.
# Tests used:
# [1] = compounds binding Alexa647 anti-His antibody – biochemical, small-molecule microarray, 635 nm fluorescence, artefact control for SMM control protein annotation, primary screen (AID 1128); details: higher = more signal;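 further: score merges feature fluorescence with signal-to-noise for each printed compound spot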
# [2] = tested on: Human papillomavirus type 1a E7 protein (residues 1-88); experiment: HPV1a E7 small-molecule binders, primary screen, biochemical, small-molecule microarray, residues 1-88, 635 nm (AID 1129); details: small-molecule microarray binding, fluorescence 635 nm; higher = more signal
# [3] = molecular target: Focal adhesion kinase 1 (Homo sapiens) (UniProt Q05397); experiment: PTK2 protein binding on printed compound slides – biochemical, small-molecule microarray, 635/667 nm fluorescence, BSA, DTT, primary screen (AID 1130); details: 635 nm fluorescence, higher = more signal;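 further: composite of spot emission at 667 nm and signal to noise over triplicate slides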
# Focal adhesion kinase 1 (Homo sapiens), sequence (Q05397 whole entry, looked up): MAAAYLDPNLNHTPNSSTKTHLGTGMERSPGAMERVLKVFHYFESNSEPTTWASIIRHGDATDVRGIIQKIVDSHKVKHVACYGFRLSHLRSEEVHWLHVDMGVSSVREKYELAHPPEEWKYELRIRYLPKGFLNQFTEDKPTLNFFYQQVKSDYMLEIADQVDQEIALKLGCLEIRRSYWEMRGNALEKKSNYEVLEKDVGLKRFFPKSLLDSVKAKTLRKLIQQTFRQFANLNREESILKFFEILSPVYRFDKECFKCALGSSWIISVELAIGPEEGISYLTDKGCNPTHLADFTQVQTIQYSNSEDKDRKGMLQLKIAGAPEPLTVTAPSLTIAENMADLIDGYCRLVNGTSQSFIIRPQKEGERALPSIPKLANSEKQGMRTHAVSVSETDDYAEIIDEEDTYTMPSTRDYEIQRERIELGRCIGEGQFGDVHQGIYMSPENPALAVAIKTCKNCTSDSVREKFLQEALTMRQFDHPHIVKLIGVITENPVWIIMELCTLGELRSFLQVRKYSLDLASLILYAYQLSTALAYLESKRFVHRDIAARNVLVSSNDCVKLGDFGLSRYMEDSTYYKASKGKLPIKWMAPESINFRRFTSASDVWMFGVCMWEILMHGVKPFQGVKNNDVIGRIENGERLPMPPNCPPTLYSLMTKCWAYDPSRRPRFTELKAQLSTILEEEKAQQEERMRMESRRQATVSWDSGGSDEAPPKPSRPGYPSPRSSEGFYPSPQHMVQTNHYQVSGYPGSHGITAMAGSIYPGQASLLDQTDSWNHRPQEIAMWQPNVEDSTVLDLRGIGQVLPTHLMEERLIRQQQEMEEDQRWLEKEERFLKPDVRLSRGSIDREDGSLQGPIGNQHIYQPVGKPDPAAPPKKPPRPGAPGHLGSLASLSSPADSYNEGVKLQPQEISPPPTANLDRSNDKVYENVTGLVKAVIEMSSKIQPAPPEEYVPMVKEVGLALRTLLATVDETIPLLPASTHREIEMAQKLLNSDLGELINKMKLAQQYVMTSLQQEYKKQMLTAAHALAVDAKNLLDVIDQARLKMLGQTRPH
# [4] = tested on: Fibrinogen (Alexa647-labelled); experiment: Alexa647-fibrinogen binding to printed small molecules – biochemical, small-molecule microarray, 635/667 nm fluorescence, artefact control for SMM control-protein annotation, profiling panel (AID 1131); details: fibrinogen-A647 binding fluorescence, higher = more signal;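 further: z-score merges 667 nm fluorescence with per-spot signal-to-noise over triplicate slides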
# [5] = molecular target: Follistatin (Homo sapiens) (UniProt P19883); experiment: FST protein binding to printed compounds – biochemical, small-molecule microarray, 635/667 nm fluorescence, primary screen (AID 1132); details: 635 nm fluorescence, higher = more signal
# Follistatin (Homo sapiens), sequence (P19883 whole entry, looked up): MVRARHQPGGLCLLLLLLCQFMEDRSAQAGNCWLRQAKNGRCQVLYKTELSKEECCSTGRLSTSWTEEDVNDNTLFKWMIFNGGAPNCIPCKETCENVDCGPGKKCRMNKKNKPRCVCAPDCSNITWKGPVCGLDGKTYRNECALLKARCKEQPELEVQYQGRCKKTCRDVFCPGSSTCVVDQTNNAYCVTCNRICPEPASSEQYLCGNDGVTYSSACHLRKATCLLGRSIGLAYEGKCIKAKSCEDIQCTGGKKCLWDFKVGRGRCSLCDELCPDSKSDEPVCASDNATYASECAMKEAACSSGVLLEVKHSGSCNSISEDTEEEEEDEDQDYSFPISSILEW
# [6] = molecular target: Fibroblast growth factor 2 (Homo sapiens) (UniProt P09038); experiment: basic fibroblast growth factor binding to printed compounds – biochemical, small-molecule microarray, 635/667 nm fluorescence, primary screen (AID 1133); details: FGF2, fluorescence 635/667, higher = more signal
# Fibroblast growth factor 2 (Homo sapiens), sequence (P09038 whole entry, looked up): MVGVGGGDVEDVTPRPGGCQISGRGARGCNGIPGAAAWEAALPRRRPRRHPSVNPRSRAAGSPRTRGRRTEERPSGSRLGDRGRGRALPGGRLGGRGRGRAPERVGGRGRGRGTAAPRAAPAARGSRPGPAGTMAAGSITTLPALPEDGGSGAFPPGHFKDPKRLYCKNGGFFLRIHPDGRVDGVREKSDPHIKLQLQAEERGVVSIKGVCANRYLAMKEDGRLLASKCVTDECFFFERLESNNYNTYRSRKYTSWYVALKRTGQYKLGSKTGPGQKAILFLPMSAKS
# [7] = JC-1 mitochondrial potential readout, lung cancer cells – cell-based, A549, JC-1 fluorescence, basal, 24 h, 100 nL, profiling panel (AID 1138); details: higher = more signal;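 further: A549 lung adenocarcinoma cells under basal conditions with no added stimulus; test concentration not given here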
# Lefty1 = Lefty1 protein binding to printed compounds – biochemical, small-molecule microarray, 635/667 nm fluorescence, primary screen (AID 1139); details: fluorescence 635/667, higher = more signal
# [8] = tested on: wheat germ agglutinin (Triticum aestivum), Alexa647-labelled; experiment: Alexa647-WGA lectin binding to printed small molecules – biochemical, small-molecule microarray, 635/667 nm fluorescence, artefact control for SMM control-protein annotation, profiling panel (AID 1140); details: WGA-A647 binding, 635 nm fluorescence, higher = more signal;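 further: score merges 667 nm feature emission with signal to noise over triplicate slides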
# [9] = molecular target: Luciferin 4-monooxygenase (Photinus pyralis) (UniProt P08659); experiment: inhibition of purified Photinus pyralis luciferase – biochemical, luminescence, purified enzyme, 2006 set, primary screen (AID 1141); details: purified firefly luciferase, SteadyGlo luminescence, 30 min; higher = more signal, called active from +8 up or from −8 down;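 further: cell-free assay with purified firefly luciferase at 100 ng per well in PBS; test concentration not given here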
# Luciferin 4-monooxygenase (Photinus pyralis), sequence (P08659 whole entry, looked up): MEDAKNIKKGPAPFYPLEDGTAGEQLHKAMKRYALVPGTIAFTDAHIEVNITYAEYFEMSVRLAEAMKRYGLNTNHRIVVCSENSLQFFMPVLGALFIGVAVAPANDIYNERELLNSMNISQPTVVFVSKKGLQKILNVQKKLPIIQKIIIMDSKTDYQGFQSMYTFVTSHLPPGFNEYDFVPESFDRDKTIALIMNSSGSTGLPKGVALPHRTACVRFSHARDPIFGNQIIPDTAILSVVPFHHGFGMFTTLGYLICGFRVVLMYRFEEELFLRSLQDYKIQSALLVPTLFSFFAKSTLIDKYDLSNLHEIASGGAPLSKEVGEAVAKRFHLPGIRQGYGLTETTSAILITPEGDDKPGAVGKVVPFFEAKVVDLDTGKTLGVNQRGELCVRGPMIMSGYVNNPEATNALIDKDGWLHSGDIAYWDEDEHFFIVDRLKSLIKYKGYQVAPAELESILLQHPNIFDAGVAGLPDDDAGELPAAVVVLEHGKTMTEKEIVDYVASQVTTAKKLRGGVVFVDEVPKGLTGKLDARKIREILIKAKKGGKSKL
# [10] = tested on: Wnt5a (protein binding on small-molecule microarray); experiment: small molecules binding Wnt5a protein – biophysical, small-molecule microarray, 635/667 nm fluorescence, primary screen (AID 1142); details: 635 nm fluorescence, higher = more signal;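 further: fluorescence read at 667 nm with signal to noise per printed feature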
# [11] = ATP-based viability of Huh7 replicon cells – cell-based, CellTiter-Glo luminescence, basal, 48 h, cytotoxicity control for HCV replication inhibitor project, primary screen (AID 1143); details: higher = more signal, called active from +8 up or from −8 down;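 further: Huh7 hepatoma cells carrying a hepatitis C replication reporter with no stimulus; test concentration not given here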
# [12] = Pseudomonas biofilm growth suppression – PAO1 strain, BacTiter-Glo luminescence, LB-PBS, primary screen (AID 1144); details: P. aeruginosa PAO1 biofilm, 12 h, higher = more signal
# [13] = basal CRE-LacZ reporter activity in PC12 – cell-based, unstimulated, primary screen (AID 1145); details: no forskolin, luminescence, 4.5 h, higher = more signal, called active from +8 up or from −8 down
# [14] = forskolin-driven CRE-LacZ activity in PC12 – cell-based, CRE-LacZ reporter, forskolin-stimulated, primary screen (AID 1146); details: luminescence, 4.5 h, higher = more signal, called active from +8 up or from −8 down;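 further: PC12 cells with 6xCRE LacZ reporter stimulated by forskolin 10 µM; beta-galactosidase reporter signal reflecting CREB driven transcription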
# [15] = molecular target: Streptavidin (Streptomyces avidinii) (UniProt P22629); experiment: compounds binding control protein streptavidin – biophysical, small-molecule microarray, 635/667 nm fluorescence, artefact control for SMM compound annotation, primary screen (AID 1147); details: higher = more signal;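 further: signal reflects streptavidin binding to arrayed compounds as a control protein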
# Streptavidin (Streptomyces avidinii), sequence (P22629 whole entry, looked up): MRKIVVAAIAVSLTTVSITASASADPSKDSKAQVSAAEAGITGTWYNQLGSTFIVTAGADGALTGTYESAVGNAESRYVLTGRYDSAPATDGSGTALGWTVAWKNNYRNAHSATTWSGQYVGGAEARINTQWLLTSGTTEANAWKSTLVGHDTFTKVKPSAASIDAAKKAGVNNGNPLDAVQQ
# [16] = probe aInhba binding on compound microarray – biochemical, small-molecule microarray, 635/667 nm fluorescence, primary screen (AID 1148); details: higher = more signal;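 further: score merges 667nm spot fluorescence with signal-to-noise for antibody binding to printed compounds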
# Torsin-1A (Homo sapiens) [17] = molecular target: Torsin-1A (Homo sapiens) (UniProt O14656); experiment: TOR1A wild-type binding on microarray – cell lysate, small-molecule microarray, lysate, 635/667 nm, primary screen (AID 1149); details: COS7 hTOR1A-WT lysate, 635 nm fluorescence, higher = more signal
# Torsin-1A (Homo sapiens), sequence (O14656 whole entry, looked up): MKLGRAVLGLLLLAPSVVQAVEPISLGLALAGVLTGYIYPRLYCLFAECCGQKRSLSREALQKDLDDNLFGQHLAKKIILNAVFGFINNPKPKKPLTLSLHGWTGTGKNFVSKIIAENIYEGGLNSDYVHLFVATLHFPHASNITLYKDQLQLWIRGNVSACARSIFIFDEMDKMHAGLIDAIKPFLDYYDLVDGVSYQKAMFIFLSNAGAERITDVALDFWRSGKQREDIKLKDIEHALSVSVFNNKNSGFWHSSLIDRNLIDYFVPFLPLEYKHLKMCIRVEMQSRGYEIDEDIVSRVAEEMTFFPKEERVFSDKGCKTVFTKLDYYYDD
# Torsin-1A (Homo sapiens) [18] = molecular target: Torsin-1A (Homo sapiens) (UniProt O14656); experiment: torsin A mutant lysate binding on microarrays – cell lysate, small-molecule microarray, COS7 lysate, 635/667 nm fluorescence, primary screen (AID 1150); details: COS7 hTOR1A mutant lysate, 635 nm fluorescence, higher = more signal;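 further: score pools 667 nm emission and signal to noise measuring lysate protein binding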
# [19] = tested on: Sonic hedgehog protein (Shh); experiment: Sonic hedgehog microarray binding compounds – biochemical, small-molecule microarray, 635/667 nm fluorescence, primary screen (AID 1151); details: 635 nm fluorescence, higher = more signal;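 further: Shh protein binding to compounds spotted on small-molecule microarray slides; score combines spot fluorescence intensity with signal-to-noise across triplicate slides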
SMILES,composite z-score [1],composite z-score [2],composite z-score [3],composite z-score [4],composite z-score [5],composite z-score [6],z-score [7],composite z-score (Lefty1),composite z-score [8],z-score [9],composite z-score [10],z-score [11],z-score [12],z-score [13],z-score [14],composite z-score [15],composite z-score [16],composite z-score (Torsin-1A (Homo sapiens) [17]),composite z-score (Torsin-1A (Homo sapiens) [18]),composite z-score [19]
C=CC[C@]1(C(=O)N2CCOCC2)N=C(c2ccc(OCCCO)cc2)O[C@H]1c1ccccc1CN=[N+]=[N-],1.82,1.21,0.88,0.97,1.28,0.95,1.64,1.05,0.845,-1.46 (inactive),0.662,-3.25 (inactive),0.112 (inactive),3.51 (inactive),-0.745 (inactive),1.06,0.455,0.689,1.1,0.871
CC(C)C[C@@H]1NC(=O)[C@@H]2C[C@H](C(=O)NCc3ccc(F)cc3)[C@H](c3ccc(O)cc3)N2C1=O,2.13,0.0885,0.317,0.248,1.34,1.91,0.634,0.689,-0.299,-0.0763 (inactive),0.187,-0.393 (inactive),-0.0526 (inactive),-0.26 (inactive),-0.101 (inactive),-0.419,-0.118,0.483,0.44,1.46
[N-]=[N+]=NCc1ccccc1[C@H]1OC(c2ccc(OCCCO)cc2)=N[C@@]1(Cc1ccccc1N=[N+]=[N-])C(=O)N1CCCCC1,2.35,1.23,0.529,0.974,1.34,1.56,2.16,0.68,0.681,-1.9 (inactive),0.163,-3.39 (inactive),-0.567 (inactive),0.236 (inactive),-1.04 (inactive),1.31,0.277,0.84,0.89,0.419
O=C1c2ccccc2C(=O)C2CC([C@H]3Oc4ccccc4S(=O)(=O)N4CCC[C@@H]34)=CCC12 (stereo not given in full),-0.0332,0.101,0.867,0.788,-0.0849,0.189,-0.309,-0.02,0.47,-0.759 (inactive),-0.0428,-3.06 (inactive),0.618 (inactive),6.12 (inactive),-1.59 (inactive),0.161,-0.0471,0.208,0.402,-0.133
COc1cc(NN2C(C(O)c3ccc(I)cc3)C=CC3C(=O)N(C)C(=O)C32)cc(OC)c1OC (stereo not given),2.61,0.351,1.2,-0.472,-0.0712,-0.893,0.223,-0.595,0.701,-0.977 (inactive),0.212,-2.58 (inactive),-0.126 (inactive),-0.326 (inactive),-0.445 (inactive),-0.105,0.0074,-0.442,1.42,-0.441
